Reference: PubChem BioAssay AID1159580 (chemical genetic matrix, 2015)
Screen size: about 5,500 compounds; about 2,000 (36%) were called active. Not shown: some 18% with an inconclusive outcome. Cut-off read from the data, not from the text of the source: active = normalized growth mostly below about 0.91 (no sharp cut-off); inconclusive = no clear call, values can overlap the other calls; inactive = mostly above about 0.92. Some of the results follow.

Test: chemical genetic growth profiling, strain panel (AID 1159580);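 note: tested at 20 µM; growth read once vehicle control cultures reached saturation at 30 °C; 1 = growth at the plate median or of vehicle wells; lower values mean less growth of the strain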
Conditions: S. cerevisiae deletion strains, growth OD

Measured: normalized growth

CC(C)c1cccc(C(C)C)c1O
inactive: locus YAL013W, strain DEP1, active compounds read low 1.01 | locus YAL021C, strain ccr4, active compounds read low 1 | locus YAL026C, strain drs2, active compounds read low 0.993 | locus YAL030W, strain snc1, active compounds read low 0.985 | locus YAL040C, strain CLN3, active compounds read low 0.998 | locus YBL061C, strain skt5, active compounds read low 0.983 | locus YBR009C, strain hhf1, active compounds read low 0.966 | locus YBR023C, strain chs3, active compounds read low 0.977 | locus YBR171W, strain sec66, active compounds read low 0.987 | locus YBR231C, strain swc5, active compounds read low 0.997 | locus YBR279W, strain paf1, active compounds read low 0.992 | locus YCL011C, strain gbp2, active compounds read low 0.991 | locus YCL016C, strain dcc1, active compounds read low 0.976 | locus YCL061C, strain MRC1 (second series), active compounds read low 0.988 | locus YCL061C, strain MRC1, active compounds read low 0.991 | locus YCL069W, strain vba3, active compounds read low 0.992 | locus YCR088W, strain abp1, active compounds read low 0.996 | locus YDL005C, strain med2, active compounds read low 0.984 | locus YDL040C, strain nat1, active compounds read low 0.976 | locus YDR001C, strain nth1, active compounds read low 0.994 | locus YDR069C, strain doa4, active compounds read low 0.981 | locus YDR137W, strain rgp1, active compounds read low 0.966 | locus YDR150W, strain NUM1, active compounds read low 0.993 | locus YDR159W, strain sac3, active compounds read low 0.982 | locus YDR195W, strain ref2 0.951 | locus YDR297W, strain sur2, active compounds read low 0.988 | locus YDR334W, strain swr1, active compounds read low 0.988 | locus YDR335W, strain msn5, active compounds read low 0.993 | locus YDR363W, strain ESC2, active compounds read low 0.973 | locus YDR392W, strain spt3, active compounds read low 0.869 | locus YEL003W, strain gim4, active compounds read low 0.99 | locus YEL037C, strain rad23, active compounds read low 0.986 | locus YEL061C, strain CIN8 (second series), active compounds read low 0.986 | locus YER002W, strain NOP16, active compounds read low 0.986 | locus YER015W, strain faa2, active compounds read low 0.983 | locus YER016W, strain bim1, active compounds read low 0.979 | locus YER111C, strain swi4, active compounds read low 0.973 | locus YER155C, strain BEM2 (second series), active compounds read low 0.996 | locus YFR010W, strain ubp6, active compounds read low 0.978 | locus YGL167C, strain pmr1, active compounds read low 0.972 | locus YGL173C, strain kem1, active compounds read low 0.98 | locus YGL227W, strain vid30, active compounds read low 0.988 | locus YGL240W, strain doc1, active compounds read low 0.983 | locus YGL253W, strain hxk2, active compounds read low 0.997 | locus YGR078C, strain PAC10, active compounds read low 1 | locus YHR013C, strain ard1, active compounds read low 1.03 | locus YHR027C, strain rpn1, active compounds read low 0.99 | locus YHR030C, strain SLT2, active compounds read low 0.94 | locus YHR079C, strain IRE1, active compounds read low 0.954 | locus YHR142W, strain chs7, active compounds read low 1.01 | locus YJL092W, strain hpr5, active compounds read low 0.992 | locus YJL095W, strain BCK1 (second series), active compounds read low 0.993 | locus YJL095W, strain BCK1, active compounds read low 0.992 | locus YJL115W, strain asf1, active compounds read low 0.983 | locus YJL129C, strain trk1, active compounds read low 0.992 | locus YJL154C, strain vps35, active compounds read low 0.99 | locus YJL164C, strain tpk1, active compounds read low 0.979 | locus YJL166W, strain qcr8, active compounds read low 0.986 | locus YJL187C, strain SWE1, active compounds read low 0.994 | locus YJR066W, strain TOR1, active compounds read low 0.935 | locus YJR075W, strain HOC1, active compounds read low 1 | locus YKL160W, strain elf1, active compounds read low 1 | locus YKR026C, strain gcn3, active compounds read low 0.953 | locus YKR091W, strain srl3, active compounds read low 0.984 | locus YLL001W, strain dnm1, active compounds read low 0.988 | locus YLL026W, active compounds read low 0.988 | locus YLL041C, strain sdh2, active compounds read low 0.996 | locus YLR027C, strain aat2, active compounds read low 0.993 | locus YLR113W, strain HOG1, active compounds read low 0.996 | locus YLR221C, strain rsa3, active compounds read low 1.01 | locus YLR258W, strain gsy2, active compounds read low 0.991 | locus YLR262C, strain YPT6 (second series), active compounds read low 0.97 | locus YLR320W, strain mms22, active compounds read low 0.935 | locus YLR342W, strain FKS1, active compounds read low 0.986 | locus YLR357W, strain rsc2, active compounds read low 0.939 | locus YLR370C, strain arc18, active compounds read low 0.996 | locus YLR384C, strain iki3, active compounds read low 0.971 | locus YML120C, strain ndi1, active compounds read low 0.98 | locus YMR058W, strain fet3, active compounds read low 0.996 | locus YMR125W, strain sto1, active compounds read low 0.988 | locus YMR129W, active compounds read low 1 | locus YMR205C, strain PFK2, active compounds read low 0.941 | locus YMR231W, strain pep5, active compounds read low 0.992 | locus YMR263W, strain SAP30, active compounds read low 1 | locus YMR307W, strain GAS1, active compounds read low 1 | locus YNL071W, strain lat1, active compounds read low 0.996 | locus YNL153C, strain GIM3, active compounds read low 1.01 | locus YNL175C, strain NOP13, active compounds read low 1.03 | locus YNL183C, strain NPR1, active compounds read low 0.942 | locus YNL197C, strain WHI3, active compounds read low 1 | locus YNL209W, strain ssb2, active compounds read low 0.992 | locus YNL224C, strain SQS1, active compounds read low 1.02 | locus YNL248C, strain rpa49, active compounds read low 1.01 | locus YNL322C, strain KRE1 (second series), active compounds read low 0.981 | locus YNL322C, strain KRE1, active compounds read low 1.01 | locus YNR049C, strain mso1, active compounds read low 0.983 | locus YOR001W, strain rrp6, active compounds read low 0.997 | locus YOR070C, strain gyp1, active compounds read low 0.99 | locus YOR080W, strain dia2, active compounds read low 0.984 | locus YOR083W, strain WHI5 (second series), active compounds read low 1.02 | locus YOR083W, strain WHI5, active compounds read low 1.01 | locus YOR106W, strain vam3, active compounds read low 0.991 | locus YOR231W, strain MKK1, active compounds read low 0.914 | locus YOR265W, strain rbl2, active compounds read low 0.991 | locus YOR270C, strain vph1, active compounds read low 0.993 | locus YOR290C, strain snf2, active compounds read low 0.918 | locus YPL051W, strain arl3, active compounds read low 1 | locus YPL055C, strain LGE1, active compounds read low 0.999 | locus YPL078C, strain atp4, active compounds read low 0.994 | locus YPL106C, strain sse1, active compounds read low 0.951 | locus YPL240C, strain hsp82, active compounds read low 1.01 | locus YPL241C, strain CIN2, active compounds read low 1.01 | locus YPL256C, strain CLN2, active compounds read low 0.929
